Experimental data: the supplement of paper PMC6555819

What was measured:
Test in all cases: PBM binding z-score (relative to random genomic background probes); higher = stronger binding; sequences stand for … in GC…GCGATTGACAGCGTAGAATGAAGG
[1] = tested on: RARb homodimer (NR concentration 270 nM)
In short: (§1)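 Antibodies against each partner of ligand-free nuclear receptor dimers (one per run) detected binding on custom Agilent 4×180K protein-binding microarrays after 1 h incubation. The double-stranded probes had 34-nt variable regions carrying direct-repeat seeds, single-nucleotide variants, half-site ablations and random human genomic background sequences. Binding z-scores, from regression-normalized fluorescence, use the random background probes as reference.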

[2] = tested on: RARg:RXRa (NR concentration 270 nM, RXRa partner concentration 90 nM)
In short: as §1

[3] = tested on: RARg homodimer (NR concentration 270 nM)
In short: as §1

[4] = tested on: RXRa DBDmut IVT, anti-RXR (DBD mutation: RXRa K156A/R161A, NR concentration 90 nM)
In short: as §1

[5] = tested on: RXRa homodimer (NR concentration 180 nM)
In short: as §1

[6] = tested on: THRa:RXRa (NR concentration 90 nM, RXRa partner concentration 90 nM)
In short: as §1

[7] = tested on: THRa homodimer (NR concentration 90 nM)
In short: as §1

[8] = tested on: VDR homodimer (NR concentration 270 nM)
In short: as §1

Row | Sequence | PBM binding z-score [1] | PBM binding z-score [2] | PBM binding z-score [3] | PBM binding z-score [4] | PBM binding z-score [5] | PBM binding z-score [6] | PBM binding z-score [7] | PBM binding z-score [8]
1 | CTACCAAGGTGAACAAGGTCGGTGATTACTATTC | 1.6 | 1.22 | 1.42 | 0.135 | 1.23 | 2.66 | 1.27 | 0.361
2 | CCTATTAGTTGACCTTAAGGGCAACCGAAGCTCG | 4.16 | 4.56 | 3.45 | 1.41 | 4.9 | 4.36 | 5.34 | 2.12
3 | ATATGTAGGTTAGCTGGGGTCATTCGGACTAGGC | 3.59 | 4.28 | 2.86 | 2.17 | 5.36 | 5.12 | 3.5 | 5.38
4 | CCTACTGGGCCAAAGATCATTGATTCCAATGCTC | -0.626 | 0.0876 | -0.132 | -0.275 | 0.0908 | -0.415 | -0.657 | -0.324
5 | AGTCAAAGTTCACTAGGTAAGGTAAGATTCAGCT | 3.88 | 4.78 | 6.02 | 4.18 | 3.95 | 2.51 | 1.03 | 3.36
6 | ACTATTAGTTGAGACGAGCGCAACCGATAGGTTG | -0.567 | -0.546 | 0.138 | -0.188 | -0.211 | -0.381 | -0.708 | -0.0904
7 | TCTAGTTGGTGAAAGGTCACACACTCGAAATGCG | 4.86 | 6.24 | 5.72 | 1.95 | 7.42 | 3.97 | 2.01 | 2.58
8 | CCTACTGGCCCATCAGGTCATTGATATCAACGTT | 2.36 | 1.72 | 1.54 | 0.0636 | 1.13 | 3.29 | 3.04 | 1.9
9 | CATCCAAGGTCATAGGAGGTCAGTGAAGACAGAT | 5.07 | 7.02 | 7.22 | 3.91 | 7.03 | 5.14 | 3.35 | 5.28
10 | TCTTGTAGATCAATAGAGGTTAAGGAAGTGCGCT | 1.1 | 0.898 | 0.454 | 0.775 | 1.61 | 2.38 | -0.179 | 0.208
11 | CTACCACGGTGAACAAGGTCGTTGATTACTATTC | 1.3 | 0.591 | 0.651 | 1.04 | 0.823 | 1.93 | 1.4 | 2.12
12 | TGAATGAGGTTAAAGATCAGGAAACGTGGCGTCG | 0.6 | 2.53 | 1.23 | 1.25 | 3.88 | 2.41 | 0.21 | 0.62
13 | CCAGACAGGTGAGAAGGTAACTCAACCTCGATTA | 0.715 | 0.716 | 0.698 | 0.0591 | 0.59 | 0.724 | 0.31 | -0.0105
14 | TCTGCTAGGTCAACGATGGTCCGCTAATCTGCTA | 2.94 | 3.75 | 4.7 | 1.2 | 2.3 | 2.56 | 0.713 | -0.413
15 | TTAACAAGGTGAAGGTCGTTGATCCCTCTGTAGA | 1.5 | 1.38 | 1.26 | 0.219 | 1.88 | 2.4 | 0.923 | 0.715
16 | AGAATGAGGTTATTAAGATCAGGGAGTTGCGGTC | 0.826 | 1.05 | 0.672 | 1.99 | 1.78 | 2.17 | 0.897 | 1.39
17 | TAGCCTAGGTCATGCGGGCGAGTATAGTGTCGGC | 2.94 | 3.64 | 3.75 | 0.518 | 2.68 | 2.89 | 1.22 | 0.494
18 | AGTCAAAGTTCAGGACTAGGTAACGTAAAGCACG | 2.93 | 4.32 | 4.99 | 2.87 | 2.92 | 2.51 | 0.371 | 1.94
19 | CCGACTGGGGCAGAAAGGTTACCCTACCATCCGG | 2.2 | 1.35 | 0.99 | -0.847 | 1.43 | 1.07 | -0.0158 | -0.359

Row | Sequence | PBM binding z-score [1] | PBM binding z-score [2] | PBM binding z-score [3] | PBM binding z-score [4] | PBM binding z-score [5] | PBM binding z-score [6] | PBM binding z-score [7] | PBM binding z-score [8]
20 | CTCGAAAGGTCGTGCTCATGTGAGTATACCAAAC | 2.68 | 4.43 | 3.69 | 2.15 | 5.19 | 2.45 | 0.174 | 0.995
21 | AGAATGAGGTTACCAAAGATCAAGGAAACGCTTG | 0.992 | 2.37 | 1.88 | 1.13 | 2.85 | 3.03 | 0.74 | 0.375
22 | CGAACTAGGTCAAGGACAGTGAATCTCCGCACGC | 3.01 | 3.95 | 4.49 | 1.42 | 2.57 | 3.25 | 2.14 | 0.847
23 | ATCTCTAGGTAACATGTTCAGTGAAAGAGAGGAC | 0.187 | 0.668 | 0.705 | 0.0522 | 0.565 | 1.04 | 0.541 | -0.0529
24 | GCAGACAGGTGAAACGCAGATAACTCAGGGTGGC | -0.0268 | 0.355 | 0.45 | -0.555 | 0.883 | 0.121 | -0.589 | -0.804
25 | ACAGACAGGTGAGGAAGGTAACTCAGGCTATCAT | 0.672 | 0.425 | 0.577 | -0.639 | 0.267 | 0.957 | 0.208 | -0.55
26 | ACCTCTAGGTAAAGTTCAGTGAAAGATCGATAGA | 2.27 | 1.59 | 2.19 | 1.47 | 0.983 | 0.866 | -0.127 | 1.51
27 | CAAACTAGGTAAAGGTCAAAGTCGGTTTGTGCCA | 4.92 | 6.24 | 5.71 | 2.3 | 6.98 | 3.87 | 1.05 | 2.8
28 | CAAACTAGGTCAAGGGCAAAGTCGGTTTGTGCCA | 4.17 | 3.94 | 4.68 | 2.01 | 3.06 | 3.27 | 1.43 | 1.79
29 | TATAGAGGGTCAAAGGCCAGAGTACGAATGTCGA | 3.3 | 4.91 | 4.91 | 2.16 | 6.11 | 2.39 | -0.0967 | 1.73
30 | TCTTGTAGATCAATAGATGTTAAGAAAGTGCGCT | -0.256 | 0.00708 | 0.206 | 0.767 | 0.395 | -0.118 | -0.769 | -0.147
31 | CAAACTAGGTCAGGAGGTCAAAGTCCGCTTCCCG | 5.3 | 6.99 | 5.98 | 2.11 | 5.81 | 3.97 | 2.52 | 3.61
32 | TGAATAAGGTTATAAGATCAGGGAACGTTGCAAA | 0.682 | 1.59 | 1.14 | 0.444 | 1.89 | 1.79 | 0.426 | 0.135
33 | AATACAGGGTCATCGTAGGCCTGAGTACGCACAG | 3.36 | 5.59 | 4.89 | 3.34 | 6.77 | 4.2 | 1.25 | 3.73
34 | AGGATGAGGTTATTAAGATCAGGGAATTGCGGTC | 1.49 | 1.41 | 1.1 | 1.78 | 1.9 | 2.24 | 1.47 | 1.97
35 | TCTGCTAGGTCAATTGGTCAGCTAACGAGCTGCC | 2.93 | 3.91 | 4.34 | 1.21 | 2.09 | 2.3 | -0.00918 | -0.473
36 | CGTCCCAGGTCAAAGGTCAGTGAAGAGATGACGG | 5.2 | 7.98 | 7.02 | 2.62 | 9.93 | 4.99 | 2.8 | 2.7
37 | TCTAGTTGGTCAAAGGTCACAAACTCGAAATGCG | 4.92 | 6.76 | 6.07 | 1.79 | 7.88 | 3.84 | 1.73 | 2.43
38 | ATATCTAGGTAAAGTTCAGTGAAAGATCGATAGA | 2.45 | 2.04 | 2.43 | 1.6 | 1.53 | 1.33 | 0.34 | 1.78

Row | Sequence | PBM binding z-score [1] | PBM binding z-score [2] | PBM binding z-score [3] | PBM binding z-score [4] | PBM binding z-score [5] | PBM binding z-score [6] | PBM binding z-score [7] | PBM binding z-score [8]
39 | ACAGACAGGTGAAGAAGGTAACTCAGGCTATCAT | 0.685 | 0.696 | 0.885 | -0.215 | 0.527 | 1.32 | 0.0297 | -0.131
40 | ATCTCTAGGTAAAAGTTCATTGAATCCCGAGGAT | 2.65 | 2.61 | 2.06 | 1.89 | 2.82 | 1.87 | 0.281 | 3.33
41 | CAAACTAGGTCACCGGAAGGTCAAAGCCCGCATG | 5.35 | 8.33 | 7.37 | 1.48 | 6.03 | 4.42 | 2.96 | 3.25
42 | GATCGGAGGACAAGGTCAGAGCTTTGTCCGTAGA | 3.27 | 3.05 | 3.57 | 0.217 | 2.48 | 2.94 | 1.33 | 0.466
43 | CGTCCAAGGTCAGAGAGGCCAGTGAATGCCGAGT | 4.08 | 4.46 | 5.6 | 2.66 | 3.4 | 3.28 | 1.86 | 2.3
44 | TTATATAGGTAAATGCTAGGTGAAAGTCCGATCT | 0.66 | 0.442 | 0.423 | 0.585 | 0.781 | 1.62 | 0.619 | 0.705
45 | TCGAGTAGGTTAGTCGGGGCATTCGGCCAACATA | 0.848 | -0.0623 | 0.0417 | -0.081 | -0.218 | 0.974 | -0.521 | 0.124
46 | CGTACTGGGCCACGAAAGGTCATTGATTCAGTGA | 4.58 | 4.97 | 4.48 | 0.97 | 5.18 | 3.83 | 1.09 | 2.78
47 | CTTTACGGGTCACGAGGTTATAGCACGACGAGCG | 4.15 | 6.33 | 5.71 | 2.53 | 7.44 | 3.92 | 1.66 | 2.28
48 | ACTATTAGTTTAGACGAGGGCAACCGATAGGTTG | 1.49 | 0.78 | 1.15 | 0.931 | 0.581 | 2.5 | 0.435 | 1.65
49 | TAGCCTATGTCATTGGGCCAGTATAGTACGCATC | -0.0367 | 0.242 | 0.413 | -0.587 | 0.472 | -0.314 | -0.671 | -0.244
50 | CAAACTAGGTCACCGGTAGGTCAAAGTCCGCATG | 4.94 | 7.11 | 6.27 | 1.7 | 4.82 | 4.3 | 2.8 | 2.2
51 | GGAACCAGGGCATTCGAGTTGATAGCATGGCGAT | 1.54 | 1.05 | 1.49 | 1.17 | 0.534 | 2.66 | 0.671 | 1.97
52 | ATCGAAAGGTCGACGAGGTTAGTATACACCGTTT | 3.1 | 4.27 | 4.18 | 1.45 | 4.55 | 3.37 | 0.478 | 2.31
53 | ATCGAAAGGTCGACGTGGTGAGTATACACCGTTT | 2.74 | 4.04 | 4.24 | 1.23 | 4.03 | 1.89 | -0.255 | 0.481
54 | CCAGACAGGTCAGAAGGTAACTCAGCCTCGATTA | 2.66 | 3.85 | 3.63 | 1.34 | 2.61 | 1.39 | 0.239 | 0.366
55 | TTTTGTAGATCAAAGGTTAAGAAAGCCGAAGCCT | 1.49 | 1.74 | 0.912 | -0.536 | 3.39 | 1.3 | -0.617 | -0.0263
56 | CCTACTGGGCCACGAACGGTCATTGATTCAGTGA | 1.91 | 0.72 | 1 | -0.535 | -0.0982 | 0.584 | -0.505 | -0.169
